Laboratory results from PubChem BioAssay (NCI).
About 83,000 compounds went through this panel and 20% of them were active in at least one assay; those are over-represented in the sample as a whole.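 Growth was measured after 48 h exposure to one concentration of compound in 96-well plates. Values under 10 count as active.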 Activity calls are given as the source filed them.

Each compound was assayed on MDA-MB-435 melanoma (assay: NCI-60 one-dose screen, 48 h (100 = growth as untreated, 0 = no growth, -100 = all killed)). Settings: 10 µM.

Row | SMILES | growth
1 | CCOC(=O)C1=C(N)N(c2ccccc2)C2=C(C(=O)CC(C)(C)C2)C1c1ccc(Cl)cc1 (stereo unspecified) | 22% (inactive)
2 | CCCn1c(=O)c2[nH]c(-c3ccc(OCc4nc5ccc(F)cc5[nH]4)cc3)nc2n(CCC)c1=O | 47.8% (inactive)
3 | Cc1ccc(/C(CSc2nnc(-c3c[nH]c4ccccc34)n2-c2ccccc2)=N/O)cc1 | -100% (active)
4 | CN1CCN(c2ccc(C(=O)/C=C/c3cc(C(F)(F)F)ccc3Cl)cc2)CC1 | -56.5% (active)
5 | COc1ccc(C(=O)Nc2sc3c(c2C#N)CCC(=O)C3)cc1C(F)(F)F | -21.7% (active)
6 | Cc1ccc(/C=C/C(=O)c2ccc(NC(=O)CSc3nnc(-c4c[nH]c5ccccc45)n3-c3ccccc3)cc2)cc1 | 72.8% (inactive)
7 | COc1ccc(Nc2nc(N)n(Cc3cccc(Br)c3)n2)cc1 | -18.2% (active)
8 | O=C1CCC(N2Cc3cc(NC(=O)COc4ccccc4)ccc3C2=O)C(=O)N1 (stereo unspecified) | 88.1% (inactive)
9 | O=C(/C=C/Nc1ccccc1)c1ccc2c(c1)Nc1ccccc1S2 | 85% (inactive)
10 | COc1cc2c(c(OC)c1OC)C(=O)CC(c1cccc(NC(=O)c3cccc(N)c3)c1)O2 (stereo unspecified) | 77.4% (inactive)
11 | Cc1noc2c(Cc3ccc([N+](=O)[O-])cc3)nn(CC(=O)N/N=C/c3ccc(Br)cc3)c(=O)c12 | 92.3% (inactive)
12 | COc1ccc(-c2nc(Nc3ccccc3S(N)(=O)=O)c3ccccc3n2)cc1 | 34.1% (inactive)
13 | COc1cc(/C=C/C(=O)c2ccc(NC(=O)CSc3nnc(-c4c[nH]c5ccccc45)n3-c3ccccc3)cc2)cc(OC)c1OC | 34.1% (inactive)
14 | O=C(CSc1nnc(-c2ccc3nc(-c4ccc(Cl)cc4)[nH]c3c2)o1)Nc1ccc(Br)cc1 | -88% (active)
15 | Cc1ccn2c(C(=O)c3ccccc3)cc(-c3cc(-c4ccc(N(C)C)cc4)c(C#N)c(N)n3)c2c1 | 78.8% (inactive)
16 | O=C1c2ccccc2C(=O)c2c1c(C(=O)c1ccc(Cl)cc1)n1c2ccc2c3ccccc3ccc21 | 114% (inactive)
17 | Cn1c(O)c(N=Nc2nc(-c3cc4ccccc4oc3=O)cs2)c2cc(Br)ccc21 | 106% (inactive)
18 | Cn1cc(-c2cc(N)n3nc(-c4c[nH]c5ccc(Br)cc45)cc3n2)c2cccnc21 | -77.7% (active)
19 | COc1ccc2c3nc4cc(C)c(C)cc4nc3n(CCN(C)C)c2c1 | -76.1% (active)
20 | O=C(CSc1nnc(-c2c[nH]c3ccccc23)n1-c1ccccc1)c1ccc(Br)cc1 | 40.9% (inactive)
21 | OCc1[nH]nc2cc(Nc3ncc4ccc(Br)c(OC5CCC(O)CC5)c4n3)ccc12 (stereo unspecified) | -15.7% (active)
22 | Cc1cc(C)nc(NS(=O)(=O)c2ccc(N/C(N)=N/c3nccc(-c4ccccc4)n3)cc2)n1 | 86% (inactive)
23 | N#Cc1c(NC(=O)c2ccc(C(O)(C(F)(F)F)C(F)(F)F)cc2)sc2c1CCC(=O)C2 | -45.2% (active)
24 | N#Cc1ccc(-c2nn(-c3ccc(C(=O)O)cc3)cc2CNc2cc(Cl)cc(C(F)(F)F)c2)cc1 | 9.7% (active)

These compounds were tested on SW-620 colon in the same assay as above. Settings: 10 µM.

Row | SMILES | growth
25 | O=C(NO)c1ccc(-c2nc3ccc4[nH]ncc4c3c3c2CCCC3)cc1 | 1.77% (active)
26 | O=C(CNc1nc(-c2ccccc2)cs1)Nc1ccc(Cl)cc1 | -68.5% (active)
27 | COc1cc2c3c(n(CCCN4CCOCC4)c(=O)c2cc1OC)-c1nc2c(cc1C3=O)OCO2 | 22.2% (inactive)
28 | Cc1ccc(/C=C/C(=O)c2ccc(NC(=O)CSc3nnc(-c4c[nH]c5ccccc45)n3-c3ccccc3)cc2)c(C)c1 | 33.2% (inactive)
29 | O=C(CN1CCN(c2ncnc3c2cnn3-c2ccccc2)CC1)Nc1nncs1 | -23.9% (active)
30 | CC(=O)Oc1ccccc1C(=O)Oc1ccc(C(=O)/C=C/c2ccncc2)cc1 | 6.33% (active)
31 | O=C(NC(=S)N1CCN(c2ncnc3c2cnn3-c2ccccc2)CC1)c1ccc(Cl)cc1 | 68.9% (inactive)
32 | C/C(=N\N=C\c1ccc(N(C)C)cc1)c1ccc2c(c1)Nc1ccccc1S2 | 35.3% (inactive)
33 | COC(=O)C[C@](O)(CCCC(C)(C)O)C(=O)O[C@H]1C(OC)=C[C@@]23CCC(=O)N2CCc2cc4c(cc2[C@@H]13)OCO4 | 91.9% (inactive)
34 | CN1CCN(Cc2ccc(NC(=O)c3cncc(C#Cc4cnc5ccc(N[C@H]6CCOC6)nn45)c3)cc2C(F)(F)F)CC1 | -69.8% (active)
35 | CCOc1ccc(/C=N/NC(=O)Cn2nc(Cc3ccc([N+](=O)[O-])cc3)c3onc(C)c3c2=O)cc1 | 15.2% (inactive)
36 | CN1CCN(c2ccc(C(=O)/C=C/c3ccc(OC(F)F)cc3)cc2)CC1 | -32.8% (active)
37 | COc1ccc(C2N(c3ccc(Br)cc3)N=C(C(C)=O)N2[C@H]2[C@H](OC(C)=O)O[C@H](COC(C)=O)[C@@H](OC(C)=O)[C@@H]2OC(C)=O)cc1 (stereo partly specified) | 82.5% (inactive)
38 | CCOC(=O)C1=C(N)N(c2ccccc2)C2=C(C(=O)CC(C)(C)C2)C1c1ccc(Cl)cc1 (stereo unspecified) | 27.9% (inactive)
39 | CCCn1c(=O)c2[nH]c(-c3ccc(OCc4nc5ccc(F)cc5[nH]4)cc3)nc2n(CCC)c1=O | 17.1% (inactive)
40 | Cc1ccc(/C(CSc2nnc(-c3c[nH]c4ccccc34)n2-c2ccccc2)=N/O)cc1 | -80.4% (active)
41 | CN1CCN(c2ccc(C(=O)/C=C/c3cc(C(F)(F)F)ccc3Cl)cc2)CC1 | -70.7% (active)
42 | COc1ccc(C(=O)Nc2sc3c(c2C#N)CCC(=O)C3)cc1C(F)(F)F | -30.7% (active)
43 | Cc1ccc(/C=C/C(=O)c2ccc(NC(=O)CSc3nnc(-c4c[nH]c5ccccc45)n3-c3ccccc3)cc2)cc1 | 90.1% (inactive)

Row | SMILES | growth
44 | COc1ccc(Nc2nc(N)n(Cc3cccc(Br)c3)n2)cc1 | 18.3% (inactive)
45 | O=C1CCC(N2Cc3cc(NC(=O)COc4ccccc4)ccc3C2=O)C(=O)N1 (stereo unspecified) | 55.2% (inactive)
46 | O=C(/C=C/Nc1ccccc1)c1ccc2c(c1)Nc1ccccc1S2 | 89.3% (inactive)
47 | COc1cc2c(c(OC)c1OC)C(=O)CC(c1cccc(NC(=O)c3cccc(N)c3)c1)O2 (stereo unspecified) | 94.1% (inactive)
48 | Cc1noc2c(Cc3ccc([N+](=O)[O-])cc3)nn(CC(=O)N/N=C/c3ccc(Br)cc3)c(=O)c12 | 97.4% (inactive)
49 | COc1ccc(-c2nc(Nc3ccccc3S(N)(=O)=O)c3ccccc3n2)cc1 | 8.47% (active)
50 | COc1cc(/C=C/C(=O)c2ccc(NC(=O)CSc3nnc(-c4c[nH]c5ccccc45)n3-c3ccccc3)cc2)cc(OC)c1OC | 25.4% (inactive)
51 | O=C(CSc1nnc(-c2ccc3nc(-c4ccc(Cl)cc4)[nH]c3c2)o1)Nc1ccc(Br)cc1 | -20.9% (active)
52 | Cc1ccn2c(C(=O)c3ccccc3)cc(-c3cc(-c4ccc(N(C)C)cc4)c(C#N)c(N)n3)c2c1 | 69.7% (inactive)
53 | O=C1c2ccccc2C(=O)c2c1c(C(=O)c1ccc(Cl)cc1)n1c2ccc2c3ccccc3ccc21 | 101% (inactive)
54 | Cn1c(O)c(N=Nc2nc(-c3cc4ccccc4oc3=O)cs2)c2cc(Br)ccc21 | 99.8% (inactive)
55 | Cn1cc(-c2cc(N)n3nc(-c4c[nH]c5ccc(Br)cc45)cc3n2)c2cccnc21 | -78.6% (active)
56 | COc1ccc2c3nc4cc(C)c(C)cc4nc3n(CCN(C)C)c2c1 | -51.6% (active)
57 | O=C(CSc1nnc(-c2c[nH]c3ccccc23)n1-c1ccccc1)c1ccc(Br)cc1 | 79.8% (inactive)
58 | OCc1[nH]nc2cc(Nc3ncc4ccc(Br)c(OC5CCC(O)CC5)c4n3)ccc12 (stereo unspecified) | -18.6% (active)
59 | Cc1cc(C)nc(NS(=O)(=O)c2ccc(N/C(N)=N/c3nccc(-c4ccccc4)n3)cc2)n1 | 93.8% (inactive)
60 | N#Cc1c(NC(=O)c2ccc(C(O)(C(F)(F)F)C(F)(F)F)cc2)sc2c1CCC(=O)C2 | -52.8% (active)
61 | N#Cc1ccc(-c2nn(-c3ccc(C(=O)O)cc3)cc2CNc2cc(Cl)cc(C(F)(F)F)c2)cc1 | 21.2% (inactive)
